Sampled rows, rich in hits. Any-hit rate of the full collection: about 6.7%.
MCF10A rerep: induces DNA re-replication in MCF 10a normal breast cells. MCF 10A DNA re-replication, Hoechst nuclear intensity, 48 h. Potency, µM (doses to about 46.1 µM), inactives show at the highest dose activity, positive = re-replication, actives largely listed as activators. actives 2.9% (n = 350,000); note: % of control where 0% means no effect; nearly all actives have a fitted effect of over 50% in size
KB-V1 cytotox: KB-V1 MDR subline cytotoxicity; Potency, µM (titrated, usually from 46.1 µM), most hits filed as cytotoxic; KB-V1 MDR cells viability, CellTiter-Glo, 72 h; actives 3.4% (n = 400,000); note: % is set by controls: 0 for no effect and ±100 for the full control effect; nearly all actives have a fitted effect of over 60% in size
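In this primary screen, KB-V1 cells overexpressing P-gp are incubated with library compounds (lowest to highest concentration) for 72 h at 37 degrees C before a luminescent ATP viability read.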
KB-3-1 cytotox: KB-3-1 parental cell cytotoxicity; KB-3-1 viability, CellTiter-Glo ATP luminescence, 72 h; Potency, µM (doses to about 46.1 µM), actives largely listed as cytotoxic; actives 1.4% (n = 400,000); AID 1347075; note: % is set by controls: 0 for no effect and ±100 for the full control effect; nearly all actives have a fitted effect of over 60% in size
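Cells are dispensed, compounds pinned in, plates held at 37 °C for 72 h, then CellTiter-Glo is added and luminescence read after 10 minutes. Cell line: parental KB-3-1 in phenol-red-free DMEM, 10% FBS.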
PINK1 modulator: changes PINK1 expression | AID 624263 | PINK1 immunofluorescence, high-content cytometry, 24 h | Potency, µM (highest dose often 76.6 µM), inactives show at the highest dose activation (PINK1 increase), most hits filed as activators | actives 0.2% (n = 410,000); active = well fitted activation curve with a large enough effect; inconclusive = small, poorly fitted or top-dose-only effect; cell line not stated here; note: % of control where 0% means no effect; nearly all actives have a fitted effect of over 65% in size
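Fluorescence from anti-PINK1 antibody, together with nuclear and cell stains, was scanned on a laser-scanning cytometer. Before staining, stable-line cells were incubated 24 hours with compounds at 5 concentrations; primary antibody 12 h at 10 degrees C.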
SW480 rereplic: DNA re-replication induction in SW480 cells | Potency, µM (highest dose often 46.1 µM), for inactives: top-dose re-replication activation, actives largely listed as activators | SW480 DNA re-replication, Hoechst DNA content imaging, 48 h | actives 1.8% (n = 340,000) | AID 624297; note: % of control where 0% means no effect; nearly all actives have a fitted effect of over 55% in size
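First, 250 cells per well were seeded. Next, compound or vehicle (23 nL) was pinned in, plates sat 48 hr at 37 C. Finally Hoechst was added for 40 min before fluorescence scanning.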
The depositor's hits bear a star; i = inactive; ? = inconclusive; / = no result shown; [ ] = dose if it differs, or a comment. Unless noted, calls come from the whole dose curve; as a rule, active = well fitted curve in the direction sought with a large enough effect; inconclusive = small, poorly fitted or top-dose-only effect, or another doubt; inactive = no such curve, though single readings can be large; an effect the other way counts as inactive or inconclusive. Potency is the fitted concentration of half-maximal effect.

SMILES	MCF10A rerep	KB-V1 cytotox	KB-3-1 cytotox	PINK1 modulator	SW480 rereplic
COc1ccc(S(=O)(=O)N2CCCc3ccccc32)cc1[N+](=O)[O-]	4.1µM*	?	4.1µM*	5%	21µM*
CN(C)S(=O)(=O)c1cccc(NC(=S)Nc2ccc(Cl)cc2Cl)c1	-3%	?	i	16µM*	4%
O=C/C(=C\Nc1ccc(Br)cc1)c1nc2ccccc2o1	-42%	i	i	2%	1%
NC(=O)C1CCN(c2nccc(-c3ccc4c(c3)OCCO4)n2)CC1	/	?	9.2µM*	/	/
CCOc1ccc(C(=O)C(C)OC(=O)Cn2[nH]c(=O)c3ccccc3c2=O)cc1 (stereo not drawn)	14%	i	i	-1%	-2%
CCC(C(=O)NC1CCCC1)n1c2ccccc2c2nc(=O)cc(C)n21 (stereo not drawn)	-17%	i	i	-1%	4%
CNC(=O)c1cc2c(n(-c3ccc(C)cc3)c1=O)CC(C)(C)CC2=O	/	i	i	-3%	/
COCCCN1C(=O)C(CC(=O)NCCCCc2ccccc2)CC(C(=O)N(C(C)C)C(C)C)=C1C (stereo not drawn)	/	i	i	2%	/
CCC(Oc1ccccc1)C(=O)Nc1ccccc1C(=O)N1CCN(C)CC1 (stereo not drawn)	-3%	i	i	-1%	0%
Cc1oc(-c2cccs2)nc1CN1CC[C@@](O)(c2ccccc2)[C@H]2CCCC[C@@H]21	-5%	i	i	4%	-4%
CN(C)S(=O)(=O)c1ccc(NC(=O)/C=C/c2ccccc2Cl)cc1	?	15µM*	i	1%	16%
CCCCNC(=O)C1(C)CCCCN1Cc1ccc(OCc2ccccc2)cc1 (stereo not drawn)	/	15µM*	?	?	/
O=c1[nH]c(CN2CCN(c3ccc([N+](=O)[O-])cc3)CC2)nc2ccsc12	-3%	18µM*	16µM*	1%	0%
COc1cccc(N2CCN(CC(=O)Nc3nc4c(s3)CC(C)CC4)CC2)c1 (stereo not drawn)	-2%	18µM*	i	7%[38.3 µM]	-1%
Cc1ccc(CNC(=O)c2cc(C)nn2-c2ccccc2)cc1	-14%	i	?	0%	-18%
CCC(=O)c1ccc(/C=C/c2nc3ccccc3n2C)o1	8.2µM*	i	i	1%	18µM*
O=C(NCc1nnc(SCc2ccccc2)n1-c1ccccc1)C12CC3CC(CC(C3)C1)C2	0%	?	i	?	1%
Cc1ccc(-c2csc(=Nc3ccccc3)n2CCCO)cc1	/	i	i	6%	/
O=C(NC(=S)N(CCc1ccccc1)CCc1ccccc1)c1ccco1	14%	6.5µM*	?	2%	?
O=C(CSc1nc2[nH]ncc2c(=O)[nH]1)Nc1ccc(Cl)cc1	4%	i	i	4%	-241%
Fc1ccc(CSc2ncnc3scc(-c4ccccc4)c23)cc1	22%	15µM*	i	1%	0%
Cc1cc(C)cc(NC(=O)CSc2nccn2C2CCCC2)c1	/	/	/	0%	/
CC(Nc1nc(-c2ccccc2O)nc2ccccc12)c1ccccc1 (stereo not drawn)	21µM*	i	i	27%	?
O=C(O)C1=C[C@@H](c2ccc(C(F)(F)F)cc2)C[C@@H](OCc2ccc(CO)cc2)O1	11%	18µM*	i	8%	-2%
O=C(Nc1ccc(OCC(F)(F)C(F)F)c(C(F)(F)F)c1)c1ccccc1O	12µM*	?	?	16µM*	?
SMILES	MCF10A rerep	KB-V1 cytotox	KB-3-1 cytotox	PINK1 modulator	SW480 rereplic
CCOC(=O)/C(C#N)=C1/C=CN(Cc2ccccc2)C=N1	12%	13µM*	i	-15%[38.3 µM]	0%
CCCCOc1ccc(CSC2=NCCN2)cc1[N+](=O)[O-]	21µM*	?	?	7%	?
CN(C)c1ccc(/C=C/c2ccnc3c(Cl)ccc(Cl)c23)cc1	/	i	i	11%	/
CC(C)N1CCc2c(sc(NC(=O)c3nc4ccccc4s3)c2C(N)=O)C1	23%	?	i	25%	?
CCOC(=O)c1cc2c(ccc3nc(C)c(C)c32)[nH]c1C	15µM*	i	i	3%	8.2µM*
Cc1nc2ccn(Cc3ccco3)c(=O)c2cc1C(=O)NCc1ccccc1	/	/	/	1%	/
Cc1onc(-c2ccccc2)c1C(=O)Nc1sc2c(c1C#N)CCC2	?	4.6µM*	?	14%[38.3 µM]	?
O=C(NCc1ccco1)c1ccccc1NS(=O)(=O)c1ccc(Cl)s1	21%	i	i	18%	-9%[9.22 µM]
COc1cc(C(=O)NCc2ccc(C)cc2)ccc1OCc1c(C)noc1C	1%	i	i	-2%	0%
COc1ccc2oc(C(=O)C3CC3)c(N)c2c1	-3%	i	i	5%	-5%
CCn1cnc2c(=O)oc3ccc(S(=O)(=O)N4CCN(c5cc(C)ccc5C)CC4)cc3c21	/	i	i	-1%	/
CC(C)CC(NC(=O)OCc1ccccc1)C(=O)NC(Cc1ccccc1)C(=O)CCl (stereo not drawn)	7.3µM*	?	?	-7%	6.5µM*
Cc1nc([N+](=O)[O-])c(Br)n1CC(=O)c1cccc([N+](=O)[O-])c1	21µM*	i	i	19%	?
COc1ccccc1NC(=O)CSCc1nc2ccccc2[nH]1	0%	21µM*	i	2%	-55%
Cc1cccc(-c2nc(Cn3c(SCc4cc(C)ccc4C)nc4ccncc43)c(C)o2)c1	/	i	i	2%	/
COc1ccc(C(=O)c2oc3ccccc3c2N)cc1	18µM*	i	i	0%	18µM*
COc1cccc(/C=N/NC(=O)CSc2ccccc2C)c1O	?	6.5µM*	?	-1%	?
CCOc1cc(NC(=O)c2ccccc2OC)c(OCC)cc1NC(=O)c1ccccc1	?	i	?	0%	15µM*
c1ccc2c(C(c3nnnn3-c3ccc4c(c3)OCCO4)N3CCCCC3)ccnc2c1 (stereo not drawn)	/	i	i	5%	/
COc1cccc(-n2c(SC)nnc2C2CCN(Cc3cccc(OC)c3O)CC2)c1	/	/	/	1%	/
C=C1CC2C3CC[C@@]4(OCOC45COCO5)[C@@]3(C)C(O)CC2[C@@]2(C)CCC(=O)C=C12 (stereo partly drawn)	5.2µM*	?	i	27%	?
CCN(CC)S(=O)(=O)c1ccc2c(c1)N(CC(=O)NCCCN1CCN(c3cc(Cl)ccc3C)CC1)C(=O)CO2	/	13µM*	?	1%	/
CCCc1cc(=O)oc2cc(OCC(=O)NCCc3c[nH]c4ccccc34)ccc12	?	i	i	-1%	1%
Cc1ccc(NC(=O)C2CCCN(c3ncnc4onc(C)c34)C2)c(Cl)c1 (stereo not drawn)	/	?	2.6µM*	1%	/
CCCOc1ccc(C(=O)Nc2cc(-c3nc4ccccc4[nH]3)ccc2C)cc1	/	i	i	1%	/

High-throughput results (PubChem BioAssay)
